Hits are enriched below; roughly 27% of the tested compounds scored in any of these assays.
CYP2C9 act – increases human cytochrome P450 2C9 activity; AID 1024; recombinant CYP2C9, luciferin-H conversion, luminescence; hits give high values; factor 1 = untreated enzyme, 0 = blocked; P11712; activation factor at 5 µM; 1.4% of 96,000 active;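 active means activation factor of 2 or more for CYP2C9 at a 5 µM dose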;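 further: 0 = sulfaphenazole-blocked wells and 1 = vehicle-only wells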
CYP2C9 inh – blocks human cytochrome P450 2C9 | P11712 | CYP2C9 Supersomes, luciferin-H conversion, luminescence | inhibition, % at 5 µM | 20% of 96,000 active;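 active means blocking of liver enzyme CYP2C9 beyond about 50% at 5 µM, limit read from the data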
sEH act – activators of human soluble epoxide hydrolase | purified human sEH enzymatic activity, activator screen | activation, % at 2 µM | 0.04% of 91,000 active; in the data active means activation above about 37%
Target sequence (P34913 whole entry, looked up): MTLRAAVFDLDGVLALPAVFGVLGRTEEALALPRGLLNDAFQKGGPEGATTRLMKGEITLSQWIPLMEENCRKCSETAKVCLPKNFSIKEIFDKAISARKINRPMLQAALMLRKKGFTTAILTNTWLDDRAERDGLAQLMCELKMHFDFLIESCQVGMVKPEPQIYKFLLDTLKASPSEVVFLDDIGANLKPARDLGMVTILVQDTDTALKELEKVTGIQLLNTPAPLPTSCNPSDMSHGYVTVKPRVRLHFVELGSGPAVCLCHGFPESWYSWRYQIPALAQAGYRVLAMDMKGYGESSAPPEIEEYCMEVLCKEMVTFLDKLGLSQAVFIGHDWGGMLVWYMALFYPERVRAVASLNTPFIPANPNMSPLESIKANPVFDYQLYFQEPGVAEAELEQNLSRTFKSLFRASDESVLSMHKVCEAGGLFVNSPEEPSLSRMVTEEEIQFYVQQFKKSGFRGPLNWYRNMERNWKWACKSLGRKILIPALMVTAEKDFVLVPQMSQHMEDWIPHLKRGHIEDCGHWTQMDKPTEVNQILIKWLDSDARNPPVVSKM
sEH inh – soluble epoxide hydrolase (human) inhibition; P34913; recombinant human sEH enzymatic activity assay; inhibition, % at 2 µM; 0.34% of 91,000 active; in the data active means inhibition above about 80%
CYP2C19 act – cytochrome P450 2C19 (human) activation; P33261; recombinant CYP2C19, luciferin-H EGE luminescence; hits give high values; 0 = fully inhibited enzyme, 1 = untreated enzyme; activation factor at 5 µM; 96,000 tested, under 10 active;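 active means activation factor of at least 2 at 5 µM in the primary screen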;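 further: 0 = wells with 2.5 mM tranylcypromine and 1 = vehicle-only wells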
CYP2C19 inhib – inhibitors of human CYP2C19; CYP2C19 Supersomes, luciferin-H EGE luminescence, 30 min; inhibition, % at 5 µM; 21% of 96,000 active; AID 778;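 active means CYP2C19 inhibition above a set limit at 5 µM in the primary screen, cut at about 50% in these data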;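 further: plate controls were negative control wells for no effect and 2.5 mM tranylcypromine positive control for full effect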
The depositor's hits bear a star; x = not tested or not shown.

SMILES | CYP2C9 act | CYP2C9 inh | sEH act | sEH inh | CYP2C19 act | CYP2C19 inhib
O=c1[nH]c2cc(Cl)ccc2n(CCNc2ncc(C(F)(F)F)cc2Cl)c1=O | 1.1 | -6 | -32 | 32 | 1.1 | -8
COc1ccc(C(=O)c2cnc3cc4c(cc3c2C)OCO4)cc1 | 0.4 | 65* | -6 | 4 | 0.1 | 95*
O=C(CCCCCN1C(=O)c2ccccc2C1=O)Nc1ccc(S(=O)(=O)N2CCCCC2)cc1 | 0.2 | 83* | -66 | 66 | 0.7 | 26
Nc1ccc(S(=O)(=O)c2cccc(N)c2)cc1 | 2.4* | -142 | -26 | 29 | 0.8 | 15
Cn1cnnc1SCC(=O)c1c[nH]c2ccccc12 | 0.8 | 21 | x | x | 0.5 | 47
CCn1c(SCCOc2ccc(Cl)cc2)nnc1-c1cccs1 | 0.1 | 90* | -2 | 1 | 0 | 96*
O=C(CSc1nnc(-c2ccccc2)n1-c1ccccc1)N1c2ccccc2Sc2ccccc21 | 1.1 | -5 | 0 | -2 | 1.1 | -6
CNC(=O)C(Sc1nc(C)nc2c1oc1ccccc12)C(C)=O (stereo unspecified) | 0.4 | 61* | 0 | 1 | 0.5 | 55*
O=C(CN1CCOCC1)Nc1ccccc1NC(=O)C1CCN(c2ncccn2)CC1 | 0.9 | 12 | 6 | -4 | 0.7 | 29
C=CCc1ccccc1OCC(O)Cn1ccnc1C (stereo unspecified) | 0.8 | 17 | -22 | 24 | 0.4 | 57*
COc1ccccc1NC(=O)CCCC(=O)OCC(F)(F)C(F)F | 2.8* | -182 | 4 | -6 | 0.1 | 87*
N#Cc1c(C(F)(F)F)cc(-c2cccc(Cl)c2)[nH]c1=O | 0.4 | 61* | x | x | 1.1 | -8
O=c1oc2ccccc2n1CSc1nc2ccccc2s1 | 0.2 | 84* | x | x | 0 | 100*
CCn1c(SCC(=O)c2ccc(Cl)cc2)nnc1-c1cccs1 | 0.8 | 25 | 9 | -11 | 0.3 | 70*
Cc1cc2c(ncn2Cc2ccccc2)c(NS(C)(=O)=O)c1C | 0.6 | 35 | 5 | -3 | 0.5 | 54*
COc1ccc(C)cc1NC(=O)CSc1nnc(-c2ccccn2)n1Cc1ccco1 | 0.6 | 41 | 8 | -6 | 0.6 | 45
CC(C)OCCCNC(=O)c1ccc(Br)cc1 | 1.1 | -8 | -6 | 7 | 0.9 | 13
CCCCOC(=O)CSc1nc2c(cc1C#N)C(=O)CC(C)(C)C2 | 0.4 | 64* | 3 | 1 | 0.5 | 49
CC(C)c1ccc(OC(=O)NCCO)cc1 | 1.1 | -10 | 13 | -15 | 0.5 | 49
CO/N=C/NC(=O)NOCc1c(Cl)cccc1Cl | 1 | -4 | 8 | -7 | 0.9 | 10
Cc1cc(Cl)c(OCCCNCc2ccccc2)c(Br)c1 | 1 | -4 | -76 | 76 | 0.4 | 57*
Cc1ccc2oc3c(c(=O)c2c1)C(c1cccs1)N(CCCN(C)C)C3=O (stereo unspecified) | 0.9 | 6 | x | x | 1 | -4
Cc1ccc(N2CC(c3nc4ccccc4n3C)CC2=O)cc1C (stereo unspecified) | 1.4 | -42 | -1 | 4 | 0.8 | 22
CCCN1C(=O)/C(=C2\SC(N3CCCCC3)=NC2=O)c2ccccc21 | 0.8 | 19 | 9 | -8 | 0.6 | 41
O=c1[nH]nc(Cc2ccc(-c3ccc(Cl)cc3)o2)c2ccccc12 | 0.9 | 11 | 4 | -1 | 0.9 | 5
SMILES | CYP2C9 act | CYP2C9 inh | sEH act | sEH inh | CYP2C19 act | CYP2C19 inhib
O=C(COc1ccc(Br)cc1CO)Nc1ccccc1F | 0.3 | 67* | -1 | 0 | 0 | 95*
Cc1cc(C)n(-c2nc3ccccc3c(=O)n2OC2CCCCC2)n1 | 0.5 | 52* | 9 | -9 | 0.3 | 68*
CN(C)c1ccc(CN(C(=O)C2COc3ccccc3O2)C2CCS(=O)(=O)C2)cc1 (stereo unspecified) | 0.3 | 65* | 1 | 0 | 0.1 | 94*
CCn1c(=O)c2c(nc(SCc3ccccn3)n2C)n(C)c1=O | 1.2 | -19 | 4 | -3 | 1 | -4
Cc1ccc(C)c(CSc2nnc(-c3cccnc3)n2N)c1 | 1.1 | -13 | 2 | 0 | 0.8 | 20
Cc1nn2c3c(cnc2c1-c1ccccc1)C(=O)CC(c1ccccc1)C3 (stereo unspecified) | 0.5 | 54* | 3 | 0 | 0.6 | 36
Cc1cccc(-c2cc3nc(C)cc(NCCCn4ccnc4)n3n2)c1 | 0 | 96* | 8 | -6 | 0.1 | 93*
CC(=O)c1c(C)nn(CCC(=O)O)c1C | 1.1 | -5 | -2 | 0 | 1 | -3
CC(=O)C1=C(O)C(=O)N(c2ccc(C(=O)O)cc2)C1c1ccccc1 (stereo unspecified) | 1 | 0 | 9 | -8 | 0.9 | 5
Cc1nn2c(N3CCOCC3)c3c(nc2c1-c1ccccc1)CCCC3 | 0.2 | 77* | 8 | -8 | 1.1 | -8
CS(=O)(=O)N1CCc2cc(S(=O)(=O)N3CCN(Cc4ccc5c(c4)OCO5)CC3)ccc21 | 0.9 | 12 | 6 | -4 | 0.9 | 10
O=c1[nH]c(SCc2nc3c(cnn3-c3ccccc3)c(=O)[nH]2)nc2ccccc12 | 0.6 | 44 | 13 | -13 | 0.6 | 41
COc1ccc(S(=O)(=O)N(CC(=O)NC2CC2)C2CCCCC2)cc1Cl | 0.3 | 72* | x | x | 0.4 | 59*
CCC(=O)N(CCC(c1ccco1)c1ccccc1OC)Cc1cccs1 (stereo unspecified) | 0 | 96* | -6 | 6 | 0 | 96*
COC(=O)CCC(=O)Nc1ccc(Br)cc1 | 0.6 | 38 | -7 | 4 | 0.3 | 65*
CC1CC(C)CN(S(=O)(=O)c2ccc(C(=O)N3CCN(c4ccccc4)CC3)cc2)C1 (stereo unspecified) | 0.2 | 82* | x | x | 0.3 | 68*
CC(C)n1c(C(=O)OCC(=O)NCc2ccc3c(c2)OCO3)cc2sccc21 | 0.1 | 86* | -18 | 19 | 0.6 | 42
O=C(Cn1c(SCC(=O)NC2CCCC2)nnc1-c1ccncc1)Nc1ccc2c(c1)OCO2 | 0.1 | 91* | 3 | -4 | 0.1 | 91*
O=C(c1ccccn1)N(Cc1ccco1)C1(C(=O)NC2CCCCC2)CCCCC1 | 0.8 | 15 | 27 | -31 | 1 | 2
O=C(NCc1ccncc1)c1c(F)c(F)c(F)c(F)c1F | 0.3 | 67* | 4 | -6 | 0.8 | 24
COc1ccc(S(=O)(=O)Cc2ccc(C(=O)N3CCC(C(N)=O)CC3)o2)cc1 | 0.9 | 11 | 11 | -13 | 1.2 | -20
Cc1ccc(-c2noc(C3CCCN(S(=O)(=O)c4ccc5ccccc5c4)C3)n2)o1 (stereo unspecified) | 1.3 | -32 | -3 | -2 | 0.7 | 33
O=C(N1CCCC1)C12CCC3CC(CC(C3)C1)C2 | 0.9 | 8 | 0 | 1 | 0.7 | 26
CCOC(=O)N1CCN(CC(O)c2ccc3c(c2)CCN3)CC1 (stereo unspecified) | 1 | 1 | x | x | 0.9 | 5
COCCn1c(SCC(=O)Nc2ccc(NC(=O)c3ccco3)c(OC)c2)nc2ccccc2c1=O | 0.8 | 21 | -5 | 2 | 1 | -2

Assay outcomes (PubChem BioAssay)
